TROY signal inh: inhibitors of TROY-dependent NF-kB signaling. inhibition, % at 10 µM. 0.98% of 360,000 active. Q293 LMP1-TROYcd NF-kB luciferase reporter, 4 h;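 active means compounds whose plate-normalised and pattern-corrected inhibition of the luciferase reporter signal at the single screening dose is 50% or more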
LGR2 antag: blocks bursicon-induced cAMP signaling via Drosophila LGR2. 0.35% of 380,000 active. HEK293 LGR2, CRE-luciferase, bursicon-stimulated, 4 h. inhibition, % at 9.99 µM. AID 720647;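 active means drop in luminescence signal, shown as inhibition above about 50% in the replicate tests, limit read from the data, passing the limit was not always enough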;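 further: agonist challenge used bursicon conditioned medium at about half maximal strength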
HSF-1 act: increases HSF-1 driven luciferase reporter signal. NIH3T3-HGL HSF-1 luciferase reporter, MG132, 8 h; 100% = twice DMSO control signal. activation, % at 9 µM. 1.7% of 300,000 active. AID 504408;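 active means mean replicate activation of at least 50% with a set share of replicates each reaching 50%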
LMP1 NFkB inh: Epstein-Barr LMP1 NF-kappaB reporter inhibition | inhibition, % at 12.5 µM | LMP1-induced NF-kappaB luciferase reporter cells, luminescence | 0.69% of 350,000 active; in the data active means inhibition above about 41%
HSF1 inhib: HSF1 inhibition; NIH3T3-HGL HSE-luciferase, MG132-induced, luminescence 8 h; hits give low values; AID 2098; activity change, negative = inhibition, % at 7.5 µM (by protocol); 0.77% of 300,000 active;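 active means more than half of replicate wells show activity change below -50%, luminescence cut by over half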;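 further: luciferase reports HSF-1 transcriptional activity via heat shock element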
TWEAK-Fn14 inh: inhibitors of TWEAK-Fn14 interaction signaling | TWEAK-stimulated Fn14 reporter cells, luciferase luminescence, 8 h | inhibition, % at 10 µM | 2% of 360,000 active; in the data active means inhibition above about 50%
Each line names hits and unclear results; the compound was inactive in the other large screens. Sampled rows, rich in hits. Any-hit rate of the full collection: about 3.6%.

Oc1ccc(Cl)cc1/C=C/c1ccc2cccc(O)c2n1	HSF-1 act 58
COc1ccc(S(=O)(=O)N(C)C[C@H]2Oc3ccc(NC(=O)Cn4cnnn4)cc3CC(=O)N([C@H](C)CO)C[C@H]2C)cc1	none (no result: TROY signal inh, HSF-1 act, LMP1 NFkB inh, HSF1 inhib, TWEAK-Fn14 inh)
O=C(C[C@@H]1CC[C@@H](NC(=O)Nc2ccc(F)cc2)[C@H](CO)O1)NCc1ccccn1	none (no result: TROY signal inh, HSF-1 act, LMP1 NFkB inh, HSF1 inhib, TWEAK-Fn14 inh)
S=c1[nH]nc(-c2ccccc2)n1CC1CCCO1 (configuration not stated)	none (no result: LGR2 antag)
COCC#Cc1ccc2c(c1)O[C@@H](CN(C)C(=O)Nc1ccc(OC)cc1)[C@@H](C)CN([C@H](C)CO)S2(=O)=O	none (no result: TROY signal inh, HSF-1 act, LMP1 NFkB inh, HSF1 inhib, TWEAK-Fn14 inh)
Cn1c(/C=C/c2ccc(Cl)cc2)nc2ccccc2c1=O	none
CCOC(=O)C1=NN(C(=O)c2ccccc2)C(O)(c2ccc(C)cc2)C1 (configuration not stated)	HSF-1 act 318
C[C@@H]1CN([C@H](C)CO)C(=O)c2cc(-c3ccccc3F)cnc2O[C@@H]1CN(C)Cc1ccc(F)cc1	none (no result: TROY signal inh, HSF-1 act, LMP1 NFkB inh, HSF1 inhib, TWEAK-Fn14 inh)
Cc1cc(-c2ccc(C)c(S(=O)(=O)N3CC(=O)Nc4ccccc43)c2)on1	TWEAK-Fn14 inh 92
c1ccc(CCNc2nc(-c3ccccn3)nc3ccccc23)cc1	LMP1 NFkB inh 46.2
CN1C(=O)C2C3c4ccccc4C(c4ccccc43)[C@@H]2C1=O (some centres not stated)	none
O=c1c2c(nc3cc(-c4ccc(Cl)cc4)[nH]n13)CCS2	TWEAK-Fn14 inh 73
CCOC(=O)c1c(NC(C)=O)sc2c(O)cccc12	none (no result: LGR2 antag)
CCOC(=O)c1cc(NC(=O)COc2ccc([N+](=O)[O-])cc2)cc(C(=O)OCC)c1	HSF-1 act 53.3
C1=C(c2ccccc2)Nc2ncnn2C1c1ccccc1 (configuration not stated)	none
Cc1ccc(C(=O)O/N=C(\N)c2ccccn2)cc1C	TROY signal inh 81, LGR2 antag 98, LMP1 NFkB inh 56, HSF1 inhib -74, TWEAK-Fn14 inh 99
C[C@@H]1CN([C@H](C)CO)C(=O)c2cc(-c3cccc(F)c3)cnc2O[C@H]1CN(C)C(=O)C1CCC1	none (no result: TROY signal inh, HSF-1 act, LMP1 NFkB inh, HSF1 inhib, TWEAK-Fn14 inh)
Cc1csc(NC(=O)CSc2nnc(-c3ccc(Cl)cc3)n2N)n1	none
O=C(Nc1ccc([N+](=O)[O-])cc1)C(=O)Nc1cccc(C(=O)O)c1	LGR2 antag 98.1, LMP1 NFkB inh 90.1, HSF1 inhib -70.8
CC[C@@H](C)[C@H](NC(=O)Cc1c(C)c2cc3c(C)c(C)oc3c(C)c2oc1=O)C(=O)O	HSF1 inhib -70
CC(C)CC1(C(=O)NCCN2CCOCC2)C=CCN1C(=O)c1ccccc1 (configuration not stated)	none
COC(=O)C[C@H]1CC[C@@H](NC(=O)c2ccccc2)[C@H](CO)O1	none (no result: TROY signal inh, HSF-1 act, LMP1 NFkB inh, HSF1 inhib, TWEAK-Fn14 inh)
Cc1nn(Cc2ccc(F)cc2)c2sc(C(=O)Nc3ccccc3N3CCOCC3)cc12	none (no result: LGR2 antag)
COc1cc(OC)cc(-c2cc3nc(C)c(CCC(=O)NCc4ccccc4)c(C)n3n2)c1	HSF1 inhib -57, TWEAK-Fn14 inh 66
COc1cc(/C=C/C(=O)c2c(O)ccc3c(C)cc(=O)oc23)ccc1O	HSF-1 act 113 (no result: LGR2 antag)
CCN1C(=O)N(CC)c2cccc3cccc1c23	TWEAK-Fn14 inh 91.5
O=C(O)CCNS(=O)(=O)c1ccccc1C(F)(F)F	HSF1 inhib -60
O=C(/C=C/c1cccc(F)c1)N1CCc2ccccc21	LGR2 antag 54
C[C@H](CO)N1C[C@H](C)[C@H](CN(C)C(=O)C2CCCCC2)OCc2cn(nn2)CCCC1=O	none (no result: TROY signal inh, HSF-1 act, LMP1 NFkB inh, HSF1 inhib, TWEAK-Fn14 inh)
Cc1noc(C)c1NC(=O)N(C)C[C@H]1OCCCC[C@H](C)Oc2ccc(NS(=O)(=O)c3cn(C)cn3)cc2C(=O)N([C@@H](C)CO)C[C@H]1C	none (no result: TROY signal inh, HSF-1 act, LMP1 NFkB inh, HSF1 inhib, TWEAK-Fn14 inh)
O=C1N(c2ccccc2)C[C@@H]2C[C@@H](c3cc4ccccc4o3)N3CCC[C@@]123	LGR2 antag 90, LMP1 NFkB inh 90, TWEAK-Fn14 inh 84
CC1=C(C(=O)OCc2ccc3c(c2)OCO3)C(c2ccc(F)cc2)NC(=O)N1 (configuration not stated)	TROY signal inh 55, LMP1 NFkB inh 79, HSF1 inhib -54, TWEAK-Fn14 inh 87
Cc1ccc2oc(/N=C(\N)NC(=O)C3CC3)nc2c1	TWEAK-Fn14 inh 64.3 (no result: LGR2 antag)

Screens (PubChem BioAssay)
